PubChem BioAssay AID449762 (Southern Research Specialized Biocontainment Screening …, 2010)
“And” between values parts separate entries of the source, which are not always exact repeats. Equal entries are not always repeated. The campaign covered roughly 330,000 compounds. About 1,900 (0.58%) were called active. Roughly 4% stayed inconclusive and do not appear here. No stated cut-off is given here; in the data, inconclusive means inhibition above about 70% without an active follow-up result; inactive means below that. The list is a sample of the results. Results with a measured potency or affinity are listed apart.

Experiment: M. tuberculosis growth inhibition, HTS (AID 449762);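 further: bacterial growth assessed after seven days of incubation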
Settings: M. tuberculosis H37Rv growth inhibition, 7H9 media; at 25 µM; hits give high values

Compound | inhibition
COc1ccc(-c2cn3cc(C)ccc3n2)cc1OC | -0.94% (inactive)
COc1ccc(-c2cn3cc(Cl)ccc3n2)cc1OC | 35.8% (inactive)
Cc1ccc(CN(C)C(=O)C2CCC(=O)N(C3CCCCCC3)C2)cc1 (stereo not given) | 0.77% (inactive)
OCCC1CN(Cc2cccn2-c2cccnc2)CCN1C1CCCCC1 (stereo not given) | -3.37% (inactive)
NC(=O)NOCc1c(Cl)cccc1Cl | -2.55% (inactive)
CO/N=C/NC(=O)NOCc1c(Cl)cccc1Cl | -5.31% (inactive)
CN(C(=O)c1ccc2nc(N)sc2c1)c1ccccc1 | -7.17% (inactive)
COc1ccc(NC(=O)/C(=C\c2cccs2)NC(=O)c2ccco2)cc1 | 6.87% (inactive)
CCOC(=O)N1CCN(C(=O)CCCN2C(=O)CSc3nc(C)cc(C)c32)CC1 | 0.43% (inactive)
COc1ccc(NC(=O)CCl)cn1 | 55.6% (inactive)
COc1ccc(CS(=O)(=O)/C(Cl)=C(/Cl)C(=O)Nc2ccc(OC)nc2)cc1 | 35% (inactive)
COc1ccc(S(=O)(=O)N2CCOCC2)cc1NC(=O)CCCOc1ccc(Cl)cc1C | -8.9% (inactive)
COc1ccccc1-n1c(-c2ccccc2)c[n+]2c1CCc1ccccc1-2 | 10.8% (inactive) and 4.8% (inactive)
COc1ccc(-n2c(-c3ccc(Cl)cc3)c[n+]3c2CCCCC3)cc1 | -4.69% (inactive)
O=c1cccc2n1C[C@@H]1C[C@@H]2CN(CC(O)c2ccc([N+](=O)[O-])cc2)C1 (stereo not given in full) | 9.8% (inactive)
COc1ccccc1C(=O)COC(=O)c1cc([N+](=O)[O-])ccc1N1CCOCC1 | 32.4% (inactive)
Cc1ccccc1Nc1c(-c2ccccn2)nc2c(C)cccn12 | 1.32% (inactive)
Cc1cccn2c(Nc3ccccc3)c(-c3ccccn3)nc12 | 67.1% (inactive)
CCN(CC)C(=O)CSc1nnc(-c2c[nH]c3ccccc23)o1 | 1.41% (inactive)
CCSc1nnc(-c2ccc(S(=O)(=O)NCc3cccs3)cc2)o1 | -2.17% (inactive)
Cc1ccc(C(=O)CSc2nnc(-c3c[nH]c4ccccc34)o2)cc1 | 0.92% (inactive)
CCN(CC)C(=O)CSc1nnc(-c2ccc(S(=O)(=O)NCc3ccccc3Cl)cc2)o1 | 5.34% (inactive)
CSc1nnc(-c2ccc(Cl)cc2Cl)o1 | 26.3% (inactive)
COc1ccccc1-c1nnc(SCC(=O)Nc2ccc(Cl)cc2Cl)o1 | -3.38% (inactive)

Compound | inhibition
C/C(=N\O)c1noc(C)c1C(=O)Nc1nccs1 | -2.68% (inactive)
O=S(=O)(c1cccc(-c2cn3ccccc3n2)c1)N1CCCCC1 | 0.63% (inactive)
CCOC(=O)[C@H]1NN=C(C(=O)OC)[C@@H]1c1ccccc1 | -5.97% (inactive)
COCCOC(=O)N/C=C\c1nc2ccccc2c(=O)[nH]1 | -1.7% (inactive)
COc1ccc(C2C(C(=O)N3CCN(C)CC3)c3cc(OC)c(OC)cc3C(=O)N2C)cc1 (stereo not given) | 11% (inactive)
CC(=O)c1ccc(NC(=O)C(C)O/N=C(\N)c2ccccc2)cc1 (stereo not given) | 1.95% (inactive)
CCCc1ccc(-c2cc(C(=O)NC3=NCCS3)c3ccccc3n2)cc1 | -0.06% (inactive)
CC1CCCC(NC(=O)COC(=O)c2ccc(S(=O)(=O)N3CCOCC3)cc2)C1C (stereo not given) | -1.74% (inactive)
Cc1ccc(C(=O)NNC(=O)c2csc(N3CCOCC3)n2)o1 | 0.22% (inactive)
Cc1nn(-c2ccc(F)cc2F)c2c1-c1nc(N3CCCC3)ncc1CC2 | 69.4% (inactive)
Cc1nn(-c2ccccn2)c2c1-c1nc(N)ncc1CC2 | 0.53% (inactive)
CCO/C=N/Nc1nc(C(F)(F)F)nc2c1cnn2Cc1ccccc1 | 60.4% (inactive)
COc1ccc(OC)c(NC(=O)c2ccc(OCC(=O)N3CCOCC3)c(OC)c2)c1 | 1.16% (inactive)
CN(Cc1ccccc1)c1nc(CN2CCOCC2)nc2scc(-c3ccccc3)c12 | 5.04% (inactive)
CCNc1nc(CN2CCCCC2)nc2scc(-c3ccccc3)c12 | 40.7% (inactive)
O=C(Nc1ccccc1[N+](=O)[O-])C1=C(O)CCn2c1nc1ccccc12 | -3.87% (inactive)
Cc1ccc(NC(=O)NCc2nc3ccccc3n2C)cc1 | -2.85% (inactive)
COC(=O)CN1C(=O)N(c2ccccc2)C(N(O)C(=O)Nc2ccccc2)C1(C)C (stereo not given) | 2.21% (inactive)
COc1ccc(Nc2nc(N3CCN(S(C)(=O)=O)CC3)nc3ccccc23)c(OC)c1 | 2.78% (inactive)
COc1ccc(Nc2nc(N3CCN(C)CC3)nc3ccccc23)c(OC)c1 | -4.21% (inactive)
C=CCNC(=O)CN1C2CCCC1CC(NC(=O)c1ccccc1C)C2 (stereo not given) | -6.37% (inactive)
O=C(COC(=O)c1ccccc1N1C(=O)C2C3CCC(C3)C2C1=O)c1ccccc1 (stereo not given) | -3.76% (inactive)
COc1cc([N+](=O)[O-])ccc1NC(=O)CN1CCc2cc(OC)c(OC)cc2C1 | 6.98% (inactive)
CCOC(=O)C(NCCCCl)c1ccccc1 (stereo not given) | 0.32% (inactive)

Compound | inhibition
COc1ccccc1OCCOCCN1CCCC1 | -4.15% (inactive)
COc1ccccc1OCCCCN1CCCCC1 | 2.93% (inactive)
CCCc1cc(NC(=O)COC(=O)c2nccnc2N)n(-c2ccccc2)n1 | 50.9% (inactive)
CCCc1cc(NC(=O)COC(=O)c2ccc(O)cc2O)n(-c2ccccc2)n1 | -2.82% (inactive)
C=CCNC(=S)NNC(=O)CCC(O)COCCC(C)C (stereo not given) | 1.2% (inactive)
CCOC(=O)N1CCC(NC(=O)c2cc(COc3ccccc3SC)on2)CC1 | 1.54% (inactive)
CC1=NN(c2cccc(C(=O)O)c2)C(=O)/C1=C\C=C\c1ccco1 | -4.32% (inactive)
COc1cc(/C=C2/C(=O)N(c3ccc(C)c(C)c3)N=C2C)cc([N+](=O)[O-])c1O | -4.94% (inactive)
Cc1nn(C)c(C)c1CNC(=O)Nc1cccc(Cl)c1C | -2.03% (inactive)
Cc1ccc([N+](=O)[O-])c(NC2OC(CO)C(O)C2O)c1 (stereo not given) | -2.66% (inactive)
COc1ccc(C2CC(c3ccc(Br)cc3)=NN2C(=O)c2cccnc2)cc1 (stereo not given) | 47.5% (inactive)
N#CCc1nc2ccc(S(=O)(=O)N3CCOCC3)cc2s1 | -0.38% (inactive)
Cc1ccccc1CN1CCCN(Cc2ccc(Cl)cc2)S1(=O)=O | 2.25% (inactive)
CCOC(=O)c1c(NC(=O)CCCC(=O)O)sc2c1CCC2 | 1.76% (inactive)
CCOC(=O)c1c(NC(C)=O)sc2c1CCC(C=O)=C2Sc1ccccc1 | 6.72% (inactive)
COc1cccc(Cn2c(=O)ccc3ccccc32)c1 | 7.74% (inactive)
O=C(Nc1ccc(Oc2cccc(C(F)(F)F)c2)nc1)c1ccccc1 | 14% (inactive)
Cc1ccc(C(=O)Nc2ccc(Oc3cccc(C(F)(F)F)c3)nc2)cc1 | 3.4% (inactive)
O=C1CN=CN=CN1c1ccc(Cl)cc1Cl | 10.8% (inactive)
CCOC(=O)N1CCN(C(=O)C2CCC(=O)N(CCCc3ccccc3)C2)CC1 (stereo not given) | -4.71% (inactive)
Cc1cc(C)n(-c2nc3ccccc3c(=O)n2OCC(N)=O)n1 | 13.1% (inactive)
Cc1cc(CC(C)C)n(-c2nc3ccccc3c(=O)n2OCc2ccccc2)n1 | 58.9% (inactive)
Cc1ccc(S(=O)(=O)NCC(=O)N(CC(=O)NCC2CCCO2)c2ccc(Cl)cc2)cc1 (stereo not given) | -3.29% (inactive)
COc1ccc(C(=O)NNC(=O)CSc2nc3c(c(=O)n(C)c(=O)n3C)n2C)cc1 | 1.02% (inactive)

Compound | inhibition
O=C(Nc1ccc(C(F)(F)F)cc1)c1ccccc1 | 0.07% (inactive)
COc1cc(NC(=O)C[n+]2ccc(C(=O)c3ccccc3)cc2)cc(OC)c1 | -7.81% (inactive)
C[C@@H](CN1C(=O)C(=O)NC[C@@H]1Cc1ccc(O)cc1)NC(=O)Cc1ccccc1 | -2.19% (inactive)
Cn1cccc1-c1cc(C(=O)N/N=C/c2ccc(F)cc2)[nH]n1 | -3.95% (inactive)
CN(Cc1ccco1)c1ncnc2ccc(-c3ccoc3)cc12 | 17.5% (inactive)
Cc1sc2ncnc(N(C)Cc3ccco3)c2c1C | -1.32% (inactive)
CCOC(=O)C1=NN(c2ccccc2)C(c2ccccc2)CC1=O (stereo not given) | 12.7% (inactive)
C=CCOc1ccc(C2CC(C)=NN2c2ccccc2)cc1 (stereo not given) | 3.55% (inactive)
Cc1ccc(N2C(=O)C3C(c4ccccc4)(C2=O)C3(c2ccccc2)c2ccccc2)cc1 (stereo not given) | 20.2% (inactive)
O=C1c2ccccc2C(=O)N1c1ccc(Cl)cc1 | -5.93% (inactive)
O=c1c(Br)c(NCc2ccccc2)cnn1-c1ccc(F)cc1 | -5.73% (inactive)
Cn1nnnc1Sc1ccc(C(=O)O)cc1[N+](=O)[O-] | 2.4% (inactive)
O=C(O)c1ccc(Sc2nnnn2-c2ccccc2)c([N+](=O)[O-])c1 | 3.58% (inactive)
COc1ccc(C(=O)c2ccc(N3CCN(C4CC(=O)NC4=O)CC3)cc2)cc1F (stereo not given) | 0.26% (inactive)
Cc1nc(Sc2ccccc2)c(C#N)c(C)c1[N+](=O)[O-] | 3.11% (inactive)
Nc1ncnc(Sc2ccccc2)c1[N+](=O)[O-] | -0.35% (inactive)
C=CCNC(=O)COc1cc(C)cc(C)c1C | -2.5% (inactive)
CCOc1ccc(CCNC(=O)Cn2c(=O)c3cccn3c3cccnc32)cc1 | -8.95% (inactive)
Cc1ccc(Sc2c([N+](=O)[O-])ncn2C)cc1 | -9.59% (inactive)
Cn1cnc([N+](=O)[O-])c1Sc1ccccc1 | -3.64% (inactive)
Cc1cc(OC(=O)C(c2ccccc2)c2ccccc2)c([N+](=O)[O-])c(=O)[nH]1 | 1.27% (inactive)
CC1=NN2C(=N)/C(=C\c3cc(C)n(-c4ccccc4)c3C)C(=O)N=C2S1 | -0.68% (inactive)
NC(=O)CSc1n[nH]c(=O)n1CCc1ccccc1 | -5.89% (inactive)
